Measurements from PubChem BioAssay (NCI).
The panel holds about 79,000 compounds, 15% with a hit somewhere; the sample as a whole holds those more often. Values without a mark were called inactive. The source made the active and inactive calls. Rule as the data show it: active = growth inhibition above about 70%; inactive = the rest.

Assays:
[1] = NCI Yeast Anticancer Drug Screen. Data for the rad50 strain (AID 155);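 also: 0% = growth of vehicle-only cultures of the same strain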; conditions: S. cerevisiae rad50 strain growth inhibition, active compounds read high
Method in brief: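 Readout: growth inhibition relative to vehicle-treated cultures. Compound exposure was carried out in a genetically defined yeast strain deficient in DNA damage repair.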

[2] = NCI Yeast Anticancer Drug Screen. Data for the mec2-1 strain (AID 157); conditions: S. cerevisiae mec2-1 strain, active compounds read high
Method in brief: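 Each compound was tested on mec2-1 yeast, a strain altered in DNA damage repair or cell cycle control. Growth inhibition is reported relative to vehicle.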

[3] = NCI Yeast Anticancer Drug Screen. Data for the sgs1 mgt1 strain (AID 161);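 also: 0% = growth of cultures given vehicle only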; conditions: S. cerevisiae sgs1 mgt1 strain, active compounds read high
Method in brief: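 Inhibition of yeast growth, normalised to vehicle-treated controls, is reported for a strain bearing genetic alterations in DNA damage repair.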

[4] = NCI Yeast Anticancer Drug Screen. Data for the cln2 rad14 strain (AID 165);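 also: 0% = growth equal to vehicle treated cultures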; conditions: S. cerevisiae cln2 rad14 strain, active compounds read high
Method in brief: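 Test compounds were added to cln2 rad14 yeast cultures; inhibition of growth was then determined by comparison with vehicle treatment.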

[5] = NCI Yeast Anticancer Drug Screen. Data for the bub3 strain (AID 167); conditions: S. cerevisiae bub3 mutant strain, active compounds read high
Method in brief: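 Readout: yeast growth inhibition, expressed relative to vehicle-only wells. The test organism is a mutant strain from a panel with lesions in DNA repair or checkpoint genes.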

[6] = NCI Yeast Anticancer Drug Screen. Data for the mlh1 rad18 strain (AID 175); conditions: S. cerevisiae mlh1 rad18 strain growth inhibition, active compounds read high
Method in brief: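 Inhibition values reflect reduced growth of mutant yeast versus vehicle-treated controls following compound exposure; the mutations affect DNA damage repair.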

[7] = at 5.0 µM (retest, dose inferred, filed as 0.5)
[8] = at 50.0 µM (retest, dose inferred, filed as 5.0)

Row | Structure (SMILES) | growth inhibition [1, 7] | growth inhibition [1, 8] | growth inhibition ([1]; at 50.0 µM) | growth inhibition [2, 7] | growth inhibition [2, 8] | growth inhibition ([2]; at 50.0 µM) | growth inhibition [3, 7] | growth inhibition [3, 8] | growth inhibition ([3]; at 50.0 µM) | growth inhibition [4, 7] | growth inhibition [4, 8] | growth inhibition ([4]; at 50.0 µM) | growth inhibition [5, 7] | growth inhibition [5, 8] | growth inhibition ([5]; at 50.0 µM) | growth inhibition [6, 7] | growth inhibition [6, 8] | growth inhibition ([6]; at 50.0 µM)
1 | O=S(=O)(CCCl)Cc1ccccc1 | -145% | -144% | 5.2% | -45% | -39% | -0.4% | -61% | -37% | 14% | -50% | -50% | 10.7% | -69% | -66% | 10.7% | -144% | -100% | 10.8%
2 | CC(=O)Oc1c2c(c(OC(C)=O)c3c1n(C(C)=O)c1ccccc1n3C(C)=O)n(C(C)=O)c1ccccc1n2C(C)=O | 50% | 50% | 78.2% (active) | 42% | 42% | 74.8% (active) | 34% | 34% | 79.7% (active) | 26% | 26% | 62.5% | 44% | 44% | 69.8% | 51% | 51% | 69.7%
3 | O=c1oc2ccccc2c(O)c1/C=N/C(=S)NCCc1ccccc1 | 29% | 88% (active) | -11.6% | 30% | 95% (active) | -22.4% | 32% | 92% (active) | -6.05% | 26% | 40% | -27.8% | 44% | 96% (active) | -10.2% | 32% | 93% (active) | -5.75%
4 | OCC1OC(NC(=S)NCSCCC(F)(F)C(F)(F)C(F)(F)C(F)(F)C(F)(F)C(F)(F)F)C(O)C(O)C1O (configuration not stated) | 17% | -21% | 80.8% (active) | 7% | 19% | 93.5% (active) | 36% | 36% | 93.6% (active) | 22% | 37% | 66.4% | 7% | -8% | 95.1% (active) | 22% | -3% | 92.3% (active)
5 | Oc1ccccc1C1CCCCC1 | 1% | 38% | 88.5% (active) | 3% | 17% | 84.3% (active) | 0% | 47% | 96.1% (active) | 4% | -10% | 46.6% | -9% | 6% | 73.2% (active) | 4% | 46% | 93.2% (active)
6 | Cc1c(Cl)ccc2c(C(O)CNCc3ccccc3)cc(-c3ccc(Cl)cc3)nc12 (configuration not stated) | 44% | 95% (active) | 98.5% (active) | 58% | 95% (active) | 91% (active) | 66% | 92% (active) | 97.1% (active) | 17% | 94% (active) | 93.8% (active) | 26% | 95% (active) | 12.1% | 59% | 95% (active) | 96.5% (active)
7 | COc1ccc(C)cc1NC(=O)ON=C1CCCCC1 | 45% | 83% (active) | 88.2% (active) | 35% | 88% (active) | 91.8% (active) | 47% | 92% (active) | 91.9% (active) | 38% | 81% (active) | 90.5% (active) | 30% | 91% (active) | 91.7% (active) | 48% | 94% (active) | 90.5% (active)
8 | Oc1c(Cl)cc(Cl)cc1C=Nc1cc(C(F)(F)F)ccc1Cl | 76% (active) | 100% (active) | 91.8% (active) | 50% | 99% (active) | 74.4% (active) | 46% | 100% (active) | 91.7% (active) | 8% | 76% (active) | 55.1% | 5% | 50% | 77.4% (active) | 50% | 99% (active) | 85.9% (active)
9 | COc1cc(C(c2cc3c(cc2OC(C)=O)OCO3)C(C(C)=O)C(C)=O)cc(OC)c1OC(C)=O (configuration not stated) | 7% | 18% | 3.7% | -4% | 18% | 5% | -5% | 0% | -18.9% | -1% | 1% | -16.4% | 8% | 13% | 8.75% | 3% | 11% | -4.2%
10 | [N-]=[N+]=Nc1ccc(SN2C(=O)c3ccccc3C2=O)cc1 | 29% | 98% (active) | 90.7% (active) | 23% | 95% (active) | 88.4% (active) | 6% | 98% (active) | 92.5% (active) | 3% | 67% | 63.1% | 1% | 44% | 95.4% (active) | 10% | 95% (active) | 73.3% (active)
11 | COc1c2c(c(C)c3ccc4ccccc4c13)CCN=C2 | -11% | 93% (active) | 80.2% (active) | -4% | 95% (active) | 43.3% | -5% | 96% (active) | 88.2% (active) | -9% | 83% (active) | 13.4% | 10% | 96% (active) | 79.2% (active) | -9% | 93% (active) | 79.9% (active)
12 | CCOP(=O)(OCC)C(=C1C=C(C(C)(C)C)C(=O)C(C(C)(C)C)=C1)P(=O)(OCC)OCC | 2% | 97% (active) | 98.2% (active) | -15% | 99% (active) | 96.8% (active) | 0% | 89% (active) | 98.8% (active) | -4% | 99% (active) | 97.2% (active) | 5% | 99% (active) | 97.2% (active) | -12% | 98% (active) | 96.8% (active)
13 | OC(CC(CC(O)(C(F)(F)Cl)C(F)(F)Cl)=NNc1ccccc1)(C(F)(F)Cl)C(F)(F)Cl | 87% (active) | 99% (active) | 99% (active) | 91% (active) | 99% (active) | 99.2% (active) | 79% (active) | 98% (active) | 99.3% (active) | 83% (active) | 99% (active) | 99.2% (active) | 52% | 99% (active) | 99% (active) | 93% (active) | 99% (active) | 99% (active)
14 | N#Cc1ccc([N+](=O)[O-])cc1C#N | -155% | 97% (active) | 99.2% (active) | -46% | 97% (active) | 99.8% (active) | -56% | 98% (active) | 99.6% (active) | -50% | 96% (active) | 97.6% (active) | -66% | 98% (active) | 97.6% (active) | -135% | 98% (active) | 99.5% (active)
15 | NC(=S)c1cccc(C2Nc3ccccc3O2)c1 (configuration not stated) | -1% | 24% | 75.1% (active) | 0% | 11% | 44% | 9% | 18% | 39.1% | 0% | 30% | 37.7% | 47% | 68% | 81.7% (active) | 37% | 61% | 76.3% (active)
16 | O=CC(O)CN1CCCC1 (configuration not stated) | -2% | 11% | 49.6% | 0% | 14% | 53.2% | 2% | 8% | 87.7% (active) | -4% | 6% | 96.8% (active) | -4% | 25% | 12.7% | 1% | 16% | 92.9% (active)
17 | Cn1c2c(c3ccccc31)CCN(CCCN1CCN(c3ccccc3)CC1)C2=O | 49% | 49% | 90.1% (active) | 43% | 43% | 89.2% (active) | 58% | 58% | 90.4% (active) | 38% | 38% | 91.5% (active) | 51% | 51% | 91.3% (active) | 41% | 41% | 84.7% (active)
18 | C=CCNC(=O)NC(=O)CSC1=NNC2(C(=O)N1)c1ccccc1-c1ccccc12 | -4% | 74% (active) | 85.2% (active) | -21% | 65% | 78.7% (active) | -11% | 85% (active) | 87.1% (active) | 2% | 82% (active) | 85.7% (active) | -16% | 91% (active) | 86.5% (active) | -6% | 88% (active) | 86.7% (active)
19 | CCCCCCC(=O)CCCCCC/C=C\CC1OC(=O)C(N)(CO)C1O (configuration not stated) | 34% | 98% (active) | 91.5% (active) | 45% | 99% (active) | 93.5% (active) | 43% | 98% (active) | 93.2% (active) | 55% | 98% (active) | 90% (active) | 80% (active) | 98% (active) | 91% (active) | 58% | 98% (active) | 91.5% (active)
